Structures are written as SMILES. Values without a mark were called inactive. For some of these results: Entries with a potency or affinity are not part of this list. Active and inactive are the calls of the source. Unless noted, no rule for the calls is given here.

In PubChem BioAssay one finds growth inhibition, inhibition and outcome data, which are given here for 20 compounds.

A short description of test [1]: antimalarial activity against Dd2 strain (AID 2302;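 active = growth inhibition above 50% at the single 2 µM test dose, taken to imply half-maximal potency below 2 µM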;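 also: 0% = DMSO untreated growth and 100% = chloroquine plus artemisinin killed control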). The note with it: P. falciparum Dd2 in RBCs, LDH growth readout, 72 h; at 2 µM; hits give high values.
Test [2] can be described thus: human hepatoma cell viability loss – ATP luminescence, cytotoxicity control for P. falciparum antimalarial project, primary screen (AID 2303;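 active = inhibition above 50%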;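 also: 0% = DMSO wells and 100% = digitonin-killed cells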). The following applies: HepG2 viability, 24-48 h, at 10 µM, hits give high values.
In test [3] the target is L-lactate dehydrogenase (Plasmodium falciparum (isolate CDC / Honduras)) (UniProt Q27743). The experiment in a line: PfLDH activity inhibition – cell lysate, 3D7 strain, counter-screen for P. falciparum growth inhibition project (AID 2304).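 Also: 0% = vehicle and 100% = reference inhibitor.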 The note with it: P. falciparum 3D7 crude extract, LDH APAD/NBT absorbance; at 2 µM; hits give high values.
Chain of L-lactate dehydrogenase (Plasmodium falciparum (isolate CDC / Honduras)) (Q27743 whole entry, looked up): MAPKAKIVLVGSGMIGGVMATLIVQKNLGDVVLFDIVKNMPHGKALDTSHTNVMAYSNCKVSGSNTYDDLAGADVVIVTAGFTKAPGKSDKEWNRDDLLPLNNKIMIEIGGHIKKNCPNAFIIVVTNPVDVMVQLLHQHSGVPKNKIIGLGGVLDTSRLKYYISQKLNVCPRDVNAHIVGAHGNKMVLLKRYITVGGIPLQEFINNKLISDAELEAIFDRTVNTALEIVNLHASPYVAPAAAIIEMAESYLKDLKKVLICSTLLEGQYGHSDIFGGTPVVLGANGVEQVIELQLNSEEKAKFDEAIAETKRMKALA
Test [4] in a line: inhibition of 3D7 malaria parasite growth – strain 3D7 (AID 2306).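 Also: 0% = DMSO wells and 100% = chloroquine plus artemisinin control wells.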 The following applies: P. falciparum 3D7 erythrocytic growth, LDH absorbance, 72 h; at 2 µM; hits give high values.
For test [5], the target named is Calcium-dependent protein kinase 1 (Plasmodium falciparum (isolate 3D7)) (UniProt P62344). The experiment in a line: PfCDPK1 kinase inhibitors, biochemical, TCAMS library (AID 1159585; cut-off not given, nearly all actives have IC50 up to about 0.98 µM;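 also: inhibitors leave more ATP so luminescence rises with inhibition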). The following applies: recombinant PfCDPK1, Kinase-Glo ATP depletion luminescence.
Chain of Calcium-dependent protein kinase 1 (Plasmodium falciparum (isolate 3D7)) (P62344 whole entry, looked up): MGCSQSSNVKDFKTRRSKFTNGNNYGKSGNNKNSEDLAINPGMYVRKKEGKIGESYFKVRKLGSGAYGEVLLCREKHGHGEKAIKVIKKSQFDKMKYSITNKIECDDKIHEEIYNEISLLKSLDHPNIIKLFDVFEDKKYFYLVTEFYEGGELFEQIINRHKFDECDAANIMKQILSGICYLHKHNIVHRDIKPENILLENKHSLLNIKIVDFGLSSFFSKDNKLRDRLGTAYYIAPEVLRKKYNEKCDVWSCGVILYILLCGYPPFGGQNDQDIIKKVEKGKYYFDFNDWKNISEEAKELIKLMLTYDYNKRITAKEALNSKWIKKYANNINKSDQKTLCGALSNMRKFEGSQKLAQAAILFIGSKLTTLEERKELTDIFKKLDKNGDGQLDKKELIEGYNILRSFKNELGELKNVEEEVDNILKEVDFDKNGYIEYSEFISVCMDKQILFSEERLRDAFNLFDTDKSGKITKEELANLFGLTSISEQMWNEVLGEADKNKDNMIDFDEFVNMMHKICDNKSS
Test [6] has as its target Plasmodium falciparum protein kinase 6 (PK6, PF3D7_1337100) (UniProt Q8IDW1). The experiment in a line: PfPK6 kinase inhibitors, biochemical, TCAMS library (AID 1159586). The following applies: recombinant PfPK6, Kinase-Glo ATP depletion luminescence.
Test [7] has as its target Protein kinase 7 (PK7), Plasmodium falciparum 3D7 (PF3D7_0213400) (UniProt Q7YTF7). The experiment in a line: inhibition of Plasmodium PK7 catalytic activity – biochemical, TCAMS antimalarial set, Kinase-Glo luminescence (AID 1159587). The note with it: recombinant PfPK7, Kinase-Glo ATP depletion luminescence.
Test [8] has as its target Calcium-dependent protein kinase 4 (Plasmodium falciparum (isolate 3D7)) (UniProt Q8IBS5). The experiment in a line: PfCDPK4 kinase inhibitors, biochemical, TCAMS library (AID 1159588; cut-off not given, nearly all actives have IC50 up to about 0.91 µM). The note with it: recombinant PfCDPK4, Kinase-Glo ATP depletion luminescence.

Chain of Protein kinase 7 (PK7), Plasmodium falciparum 3D7 (PF3D7_0213400) (Q7YTF7 1-343): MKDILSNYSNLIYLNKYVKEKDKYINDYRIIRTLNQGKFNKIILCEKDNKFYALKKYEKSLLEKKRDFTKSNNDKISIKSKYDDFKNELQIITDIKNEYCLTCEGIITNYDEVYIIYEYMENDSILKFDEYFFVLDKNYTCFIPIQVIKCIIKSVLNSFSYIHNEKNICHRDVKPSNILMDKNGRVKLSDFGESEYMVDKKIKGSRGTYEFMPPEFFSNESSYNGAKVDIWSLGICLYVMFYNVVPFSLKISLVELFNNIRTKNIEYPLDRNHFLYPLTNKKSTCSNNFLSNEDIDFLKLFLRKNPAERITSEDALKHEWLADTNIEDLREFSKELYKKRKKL
Chain of Calcium-dependent protein kinase 4 (Plasmodium falciparum (isolate 3D7)) (Q8IBS5 whole entry, looked up): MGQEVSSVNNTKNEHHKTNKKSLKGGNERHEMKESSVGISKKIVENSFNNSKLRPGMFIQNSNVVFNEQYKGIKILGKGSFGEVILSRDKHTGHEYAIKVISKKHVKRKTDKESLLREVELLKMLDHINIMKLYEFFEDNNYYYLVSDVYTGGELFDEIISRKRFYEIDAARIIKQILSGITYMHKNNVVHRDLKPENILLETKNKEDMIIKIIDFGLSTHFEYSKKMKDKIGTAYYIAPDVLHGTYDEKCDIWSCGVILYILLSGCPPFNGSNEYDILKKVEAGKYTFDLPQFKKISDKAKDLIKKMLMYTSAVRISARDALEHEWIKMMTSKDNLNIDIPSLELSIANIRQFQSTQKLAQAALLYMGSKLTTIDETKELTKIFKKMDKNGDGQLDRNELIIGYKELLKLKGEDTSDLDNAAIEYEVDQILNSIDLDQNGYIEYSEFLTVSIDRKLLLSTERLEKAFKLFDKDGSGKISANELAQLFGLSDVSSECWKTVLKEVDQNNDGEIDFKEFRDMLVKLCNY
Chain of Plasmodium falciparum protein kinase 6 (PK6, PF3D7_1337100) (Q8IDW1 1-305): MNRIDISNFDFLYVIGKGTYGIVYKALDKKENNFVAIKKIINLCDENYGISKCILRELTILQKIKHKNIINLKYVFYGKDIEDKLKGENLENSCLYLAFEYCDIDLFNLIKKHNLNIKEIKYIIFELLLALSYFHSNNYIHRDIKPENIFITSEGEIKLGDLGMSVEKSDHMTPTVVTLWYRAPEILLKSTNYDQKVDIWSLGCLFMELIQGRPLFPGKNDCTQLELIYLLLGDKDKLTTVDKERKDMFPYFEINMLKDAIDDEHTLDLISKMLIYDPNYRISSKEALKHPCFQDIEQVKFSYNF

With `Cc1ccc(-n2[nH]c(C)c(N=Nc3cccc(-c4cccc(NC(=O)OC(C)(C)C)c4)c3O)c2=O)cc1C`, the growth inhibition was 21% in test [1] and 94% (active) in test [4]. Also, the inhibition in test [2] is 39%; in test [3], -4%. The result in test [5], in test [6], in test [7] and in test [8] was inactive.

Regarding `COc1cc2nc(N3CCC(CNC(=O)c4cccc5cc[nH]c45)CC3)nc(N)c2cc1OC`, the growth inhibition in test [1] is 24%; in test [4], 98% (active). Besides, the inhibition in test [2] was 33%; in test [3] it was -3%. The result in test [5], in test [6], in test [7] and in test [8] was inactive.

Turning to `Cc1[nH]c(C)c(-c2ccc(-c3ccc(F)cc3)cc2)c(=O)c1Br`, the growth inhibition is 52% (active) in test [1] and 94% (active) in test [4]. Also, the inhibition in test [2] is 12%; in test [3] it was 2%. In addition, the outcome in test [5], in test [6], in test [7] and in test [8] was inactive.

As to `COC(=O)C(=C(C)C)N1C(=O)[C@@H](NC(=O)OCc2ccccc2)[C@H]1SS[C@@H]1[C@H](NC(=O)OCc2ccccc2)C(=O)N1C(C(=O)OC)=C(C)C`, the growth inhibition in test [1] was 96% (active); in test [4], 97% (active). Also, the inhibition is 18% in test [2] and -5% in test [3]. Moreover, the result in test [5], in test [6], in test [7] and in test [8] was inactive.

Turning to `CCCC(N)C(=O)NC1CCN(c2c(F)c(N)c3c(=O)c(C(=O)O)cn4c3c2Oc2ccccc2-4)C1` (stereo not given), the growth inhibition in test [1] and in test [4] was 98% (active) throughout. Besides, the inhibition in test [2] is 66% (active); in test [3] it was -5%. The result in test [5], in test [6], in test [7] and in test [8] was inactive.

With `CC1(CCCCN2CCC(Cc3ccccc3)CC2)C(=O)Nc2ccccc21` (stereo not given), the growth inhibition was 28% in test [1] and 100% (active) in test [4]. In addition, the inhibition in test [2] is 66% (active); in test [3], -8%. Further, the result in test [5], in test [6], in test [7] and in test [8] was inactive.

As to `COc1ccccc1-c1cc(C(=O)N2CCN(S(=O)(=O)c3ccc(C)cc3)CC2)[nH]n1`, the growth inhibition in test [1] and in test [4] was 88% (active) in each case. In addition, the values for the inhibition in test [2] and in test [3] were -12% and -4%, respectively. The result in test [5], in test [6], in test [7] and in test [8] was inactive.

Regarding `O=[N+]([O-])c1ccc2nc(Nc3cccc(C(F)(F)F)c3)c(Nc3cccc(C(F)(F)F)c3)nc2c1`, the growth inhibition in test [1] is 99% (active); in test [4], 101% (active). For the same compound, the figures for the inhibition in test [2] and in test [3] were -2% and -4%, respectively. The outcome in test [5], in test [6], in test [7] and in test [8] was inactive.

In the case of `CC(C)(C)OC(=O)NCc1ccc(Nc2nnc(-c3ccc(OCC(=O)NCc4cc(C(F)(F)F)cc(C(F)(F)F)c4)c([N+](=O)[O-])c3)o2)cc1`, the results for the growth inhibition in test [1] and in test [4] were 92% (active) and 97% (active), respectively. The inhibition in test [2] is 24%; in test [3], -1%. For the same compound, the outcome in test [5], in test [6], in test [7] and in test [8] was inactive.

In the case of `Cc1cccc2[nH]c(-c3ccc(-c4cccc(CNCc5ccc(S(C)(=O)=O)cc5)c4)s3)nc12`, the growth inhibition in test [1] is 91% (active); in test [4] it was 100% (active). Besides, the figures for the inhibition in test [2] and in test [3] were 31% and -3%, respectively. The result in test [5], in test [6], in test [7] and in test [8] was inactive.

As for `CN(C)c1ccc(Br)c(Br)c1`, the growth inhibition is -4% in test [1] and 86% (active) in test [4]. Further, the inhibition in test [2] was 17%; in test [3], -5%. Moreover, the result in test [5], in test [6], in test [7] and in test [8] was inactive.

Consider `O=C(Nc1ccc2ccccc2n1)c1ccccc1-c1ccccc1`, for which the growth inhibition in test [1] is 83% (active); in test [4], 90% (active). Besides, the inhibition in test [2] was 14%; in test [3], 0%. The result in test [5], in test [6], in test [7] and in test [8] was inactive.

As for `COc1ccc2nccc(NC(=O)C3(O)CCC(NCc4ccc5c(c4)NCCS5)CC3)c2n1` (stereo not given), the growth inhibition is 64% (active) in test [1] and 93% (active) in test [4]. The inhibition in test [2] was 1%; in test [3] it was -1%. The result in test [5], in test [6], in test [7] and in test [8] was inactive.

Consider `CCOC(=O)c1ccc(NC(=O)N[C@@H](Cc2ccccc2)C(=O)NC2CCN(Cc3ccc(O)c(OC)c3)C2)cc1` (stereo not given in full), for which the growth inhibition is 0% in test [1] and 88% (active) in test [4]. For the same compound, the values for the inhibition in test [2] and in test [3] were -1% and -2%, respectively. Further, the outcome in test [5], in test [6], in test [7] and in test [8] was inactive.

Consider `Cc1[nH]nc2ccc(-c3cc(OC[C@@H](N)Cc4ccccc4)cnc3-c3ccccc3OCc3cccc(F)c3)cc12`, for which the growth inhibition in test [1] and in test [4] was 91% (active) in each case. Also, the inhibition was 55% (active) in test [2] and -2% in test [3]. In addition, the outcome in test [5], in test [6], in test [7] and in test [8] was inactive.

With `Cc1ccc(C(C(=O)Nc2ccc(N3CCNCC3)c(Cl)c2)c2ccccc2)cc1` (stereo not given), the growth inhibition is 93% (active) in test [1] and 97% (active) in test [4]. Also, the inhibition in test [2] was 23%; in test [3], -2%. For the same compound, the result in test [5], in test [6], in test [7] and in test [8] was inactive.

Turning to `O=C(Nc1ccc(Cl)c(Cl)c1)Nc1cc(C(F)(F)F)ccc1Cl`, the growth inhibition in test [1] was 85% (active); in test [4], 101% (active). Besides, the inhibition in test [2] was -1%; in test [3], -4%. For the same compound, the result in test [5], in test [6], in test [7] and in test [8] was inactive.

On to `COc1ccc(NC(=O)c2ccc(Br)c(C)c2)cc1N1CCN(Cc2ccccc2)CC1`, for which the growth inhibition in test [1] was 3%; in test [4], 95% (active). Moreover, the inhibition in test [2] is -2%; in test [3], 0%. The outcome in test [5], in test [6], in test [7] and in test [8] was inactive.

With `Cc1ccc(Nc2nc(-c3ccccn3)cs2)nc1`, the growth inhibition is 97% (active) in test [1] and 94% (active) in test [4]. The inhibition in test [2] was 60% (active); in test [3], -8%. The outcome in test [5], in test [6], in test [7] and in test [8] was inactive.

Regarding `Cc1cc(O)c(C(C)C)cc1C1(c2cc(C(C)C)c(O)cc2C)OC(=O)c2ccccc21`, the growth inhibition in test [1] was 18%; in test [4] it was 95% (active). Besides, the inhibition in test [2] was 8%; in test [3], -3%. Further, the result in test [5], in test [6], in test [7] and in test [8] was inactive.
